# Assay outcomes: PubChem BioAssay, National Center for Advancing Translational Sciences (NCATS)
# Shown are actives, neighbours in structure and some others; about 2.4% of the full set was active somewhere.
# D2 ag-1: human D2 receptor agonism in beta-arrestin assay | DiscoveRx PathHunter D2 beta-arrestin, luminescence, 90 min; 100% = 57 uM dopamine signal | activation, % (concentration not given with the values) | 0.084% of 360,000 active; in the data active = activation above about 40%; inconclusive = between about 15% and that limit
# Target sequence (P14416 whole entry, looked up): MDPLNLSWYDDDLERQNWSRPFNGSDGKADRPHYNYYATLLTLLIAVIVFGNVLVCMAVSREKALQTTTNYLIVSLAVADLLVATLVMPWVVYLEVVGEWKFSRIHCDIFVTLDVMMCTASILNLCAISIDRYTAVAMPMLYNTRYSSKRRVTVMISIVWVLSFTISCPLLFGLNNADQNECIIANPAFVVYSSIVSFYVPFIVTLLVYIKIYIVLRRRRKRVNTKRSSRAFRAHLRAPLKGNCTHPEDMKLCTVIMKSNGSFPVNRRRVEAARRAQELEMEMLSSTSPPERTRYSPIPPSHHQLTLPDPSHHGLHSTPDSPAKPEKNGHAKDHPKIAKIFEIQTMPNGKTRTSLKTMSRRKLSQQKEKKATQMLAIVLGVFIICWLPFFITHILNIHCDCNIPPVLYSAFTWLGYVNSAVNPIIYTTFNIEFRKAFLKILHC
#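 Agonist mode: compounds alone added to overnight-plated D2 PathHunter cells for 90 min at 37 C, with 57 uM final dopamine (EC100) defining full response. Beta-arrestin recruitment detected by chemiluminescent reagent, read after 1 h at ambient temperature.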
# D2 PAM-1: positive allosteric modulators of human D2 dopamine receptor | 0.34% of 340,000 active | HEK293 T-REx D2, calcium flux, EC20 dopamine potentiation | AID 485347 | potentiation, % at 10 µM;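 active = potentiation over 3 SD above the plate norm, cut at about 30% in these data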; note: 0% is about no effect
#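 Potentiation of an EC20 dopamine calcium response measured kinetically over 180 s, after a preceding 180 s compound-only read flagging agonists. Cells: inducible Hek293 Trex D2 line, 4000/well, cultured overnight at 30 C before dye loading.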
# D2 ag-2: D2 dopamine receptor (human) agonism | P14416 | HEK293 T-REx D2 cells, calcium flux agonist mode | activation, % at 2 µM | 0.53% of 340,000 active;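 active = activation over 3 SD above normal in the single-dose calcium agonist read, cut at about 30% in these data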; note: 0% is about no effect
#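 Tetracycline-induced HEK293 T-REx cells with force-coupled D2 receptor, plated overnight at 30 C, loaded with no-wash calcium dye. After a 10 s baseline, compound was pin-added and calcium flux read kinetically for 180 s; calcium rises flagged agonists.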
# D2 antag: D2 dopamine receptor (human) antagonism; 2% of 340,000 active; HEK293 TREx D2 cells, calcium flux, dopamine EC80; inhibition, % at 10 µM; AID 485344; P14416; in the data active = inhibition above about 30%; inactive = below that, where a call was filed; note: 0% is about no effect
#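 Calcium flux kinetic readout in an inducible HEK293 TREx D2 line plated overnight at 30 C. After 180 s compound exposure, an EC80 dopamine challenge follows with another 180 s kinetic read to detect antagonism.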
# D2 PAM-2: human D2 receptor positive allosteric modulation | P14416 | DiscoveRx D2 beta-arrestin cells, luminescence, 90 min; 100% = 57 uM dopamine signal | potentiation, % (test concentration not listed) | 0.23% of 360,000 active; in the data active = potentiation above about 50%; inconclusive = mostly about 30% to 49%
#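 D2 cells co-treated with compound plus 50 nM dopamine (EC20) for 90 min at 37 deg C to detect potentiation. Beta-arrestin recruitment was read as enzyme-fragment luminescence after 1 h at ambient temperature. Full response was set by 57 uM dopamine.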
# Active calls of the source: *; ? = inconclusive; . = no result shown; ! = not confirmed by another sample.
SMILES,D2 ag-1,D2 PAM-1,D2 ag-2,D2 antag,D2 PAM-2
CCOC(=O)CSc1nc(C)cc(Oc2ccc(=O)n(C)n2)n1,0,-1,0,36*,-4
Cc1cc(NC(=O)CCN2CCC(C)CC2)ccc1Br,-3,-11,1,39*,-66
CCC(=O)c1cn(CC(=O)Nc2ccc(F)cc2)c2ccccc12,-12,.,.,.,-15
CCN(CC(=O)Nc1cc(Cl)ccc1C)C(=O)C1CC1,-1,7,0,56*,-3
CC1(C2CCC3C4CCC5CC6(CCC5(C)C4C(=O)CC32C)OCCO6)OCCO1 (stereo not drawn),0,.,.,.,-4
CCC(C)(C)NC(=O)CN(Cc1ccc2c(c1)OCO2)C(=O)CCC(=O)Nc1nccs1,-2,4,-1,41*,-7
CC(OC(=O)c1nn(C)c(=O)c2ccccc12)C(=O)Nc1ccc(S(N)(=O)=O)cc1 (stereo not drawn),-2,1,-2,0,-8
COC(=O)c1cc(C(=O)Nc2ccc(S(=O)(=O)NC(C)(C)C)cc2)cc([N+](=O)[O-])c1,5,-2,2,-13,7
C/C(Cn1cnc([N+](=O)[O-])n1)=N\NC(=O)c1ccccc1O,7,3,0,0,-9
Cn1c(SCC(=O)c2ccc3c(c2)NC(=O)CO3)nc2ccccc21,5,3,2,-13,-5
NC(=O)CSc1nc2cc3c(cc2c(=O)n1CCCCCC(=O)NCc1ccc2c(c1)OCO2)OCO3,.,-8,0,.,.
CC(C)/C=C1\CC/C(=C\c2ccc(N(C)C)cc2)C1=O,-4,-7,92*,27,-4
O=C(Nc1cccc(Cl)c1)NC1CC2CCC(C1)N2Cc1ccco1 (stereo not drawn),1,-35,1,64*,-4
Cc1ccc(S(=O)(=O)c2nc(-c3ccccc3F)oc2N2CCCCC2)cc1,.,15,.,.,.
COc1ccc(CNC(=O)/C(C)=C\C(=O)O)cc1,1,1,0,36*,-8
CCOC(=O)C1(CCOc2ccccc2)CCN(Cc2ccc(COC)o2)CC1,-2,-14,-1,-3,-15
CCN(CC)c1ccc2cc(-c3nnc(-c4ccccc4)o3)c(=O)oc2c1,-1,-7,116*,38*,-2
Cc1cccc(C)c1NC(=O)Cn1c(=O)n(CCC(=O)NCc2ccc3c(c2)OCO3)c(=O)c2sccc21,.,-7,0,.,.
O=[N+]([O-])c1cc([N+](=O)[O-])c(Oc2cccnc2Br)cc1NN1CCCCC1,1,-4,0,35*,4
O=C(O)c1ccc(NS(=O)(=O)c2ccc(N3C(=O)CCC3=O)cc2)cc1,-6,-16,-1,39*,-8
COc1ccc2c(c1)CCc1sc(NC(=O)c3ccco3)nc1-2,5,30*,-1,-2,4
COc1ccc(C/C(C)=N/NC(=S)Nc2ccc(C(C)C)cc2)cc1,2,-1,0,36*,-14
CCOc1ccc(N2CC(C(=O)NCc3ccc4c(c3)OCO4)CC2=O)cc1 (stereo not drawn),-4,5,0,36*,-16
O=C(Cn1c2[n+](c3ccc(C(F)(F)F)cc31)CCCCC2)c1ccc2c(c1)OCCO2,-8,-23,0,21,-13
S=c1nc(-c2ccccn2)c(-c2ccccn2)n[nH]1,6,.,.,.,-1
SMILES,D2 ag-1,D2 PAM-1,D2 ag-2,D2 antag,D2 PAM-2
N/C(=N\OC(=O)c1ccccc1F)c1cccc([N+](=O)[O-])c1,66*,6,4,6,16
Cc1ccc(S(=O)(=O)CCC(=O)OCC(=O)N2c3ccccc3NC(=O)C2(C)C)cc1,-3,6,0,90*,-15
CCN(c1ccccc1)S(=O)(=O)c1ccc(Cl)c(NC(=O)CN2CCCCCC2)c1,2,-10,1,1,-5
CC1CC(=Cc2ccc([N+](=O)[O-])cc2)C(=O)O1 (stereo not drawn),-1,.,.,.,-16
CCc1ccc(N=C2NC(=O)/C(=C/c3cc(OC)c(OC)c(OC)c3)S2)cc1,1,-7,1,-8,-9
CC(C(=O)Nc1ccccc1F)N1CCN(S(=O)(=O)c2ccc(C(F)(F)F)cc2)CC1 (stereo not drawn),-6,12,1,14,2
O=c1[nH]c(-[n+]2ccccc2)c(/C=N/NC([S-])=Nc2ccccc2)s1,-1,6,30*,15,-9
CCCN(CCC)CCNC(=O)C1CCN(S(=O)(=O)c2cccc3nsnc23)CC1,6,-6,1,37*,-14
CSCCC(NC(=O)c1cccc(C)c1)C(=O)OCC(=O)Nc1c(C)nn(-c2ccccc2)c1C (stereo not drawn),0,4,0,-12,-5
